The campaign covered roughly 5,500 compounds. About 2,000 (36%) were called active. Roughly 18% stayed inconclusive and do not appear here. Cut-off read from the data, not from the text of the source: active = normalized growth mostly below about 0.91 (no sharp cut-off); inconclusive = no clear call, values can overlap the other calls; inactive = mostly above about 0.92. The list shows a part of the results.
Experiment: chemical genetic growth profiling, strain panel (AID 1159580);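 note: tested at 20 µM; growth read once vehicle control cultures reached saturation at 30 °C; 1 = growth at the plate median or of vehicle wells; lower values mean less growth of the strain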
Details: growth OD
[1] = S. cerevisiae deletion strains, locus YCL061C, strain MRC1, active compounds read low
[2] = S. cerevisiae deletion strains, locus YHR030C, strain SLT2, active compounds read low

Measured: normalized growth

CCOC(CN(c1ccc(F)cc1)S(=O)(=O)c1ccc(F)cc1F)OCC
inactive: S. cerevisiae deletion strains, locus YAL013W, strain DEP1, active compounds read low 1 | S. cerevisiae deletion strains, locus YBR229C, strain ROT2, active compounds read low 1 | [1] 1.01 | S. cerevisiae deletion strains, locus YDL101C, strain DUN1, active compounds read low 0.98 | S. cerevisiae deletion strains, locus YDL134C, strain PPH21, active compounds read low 1.01 | S. cerevisiae deletion strains, locus YDR150W, strain NUM1, active compounds read low 0.957 | S. cerevisiae deletion strains, locus YEL061C, strain CIN8, active compounds read low 0.986 | S. cerevisiae deletion strains, locus YGR078C, strain PAC10, active compounds read low 0.997 | [2] 0.936 | S. cerevisiae deletion strains, locus YHR087W, strain rtc3, active compounds read low 1.03 | S. cerevisiae deletion strains, locus YJR043C, strain POL32, active compounds read low 0.989 | S. cerevisiae deletion strains, locus YJR075W, strain HOC1, active compounds read low 0.981 | S. cerevisiae deletion strains, locus YLR039C, strain RIC1, active compounds read low 0.96 | S. cerevisiae deletion strains, locus YLR058C, strain SHM2 (second series), active compounds read low 0.996 | S. cerevisiae deletion strains, locus YLR085C, strain ARP6, active compounds read low 1.01 | S. cerevisiae deletion strains, locus YLR262C, strain YPT6, active compounds read low 0.935 | S. cerevisiae deletion strains, locus YML094W, strain GIM5, active compounds read low 0.999 | S. cerevisiae deletion strains, locus YMR219W, strain ESC1, active compounds read low 0.994 | S. cerevisiae deletion strains, locus YMR263W, strain SAP30, active compounds read low 0.987 | S. cerevisiae deletion strains, locus YMR307W, strain GAS1, active compounds read low 0.731 | S. cerevisiae deletion strains, locus YNL153C, strain GIM3, active compounds read low 1.01 | S. cerevisiae deletion strains, locus YNL298W, strain CLA4 (second series), active compounds read low 1.01 | S. cerevisiae deletion strains, locus YNL322C, strain KRE1, active compounds read low 0.995 | S. cerevisiae deletion strains, locus YNR030W, strain Alg12, active compounds read low 0.993 | S. cerevisiae deletion strains, locus YOL006C, strain TOP1, active compounds read low 1.03 | S. cerevisiae deletion strains, locus YPL055C, strain LGE1, active compounds read low 1.04 | S. cerevisiae deletion strains, locus YPL241C, strain CIN2, active compounds read low 1 | S. cerevisiae deletion strains, locus YPR135W, strain CTF4, active compounds read low 1.02 | S. cerevisiae strains, strain wild type, active compounds read low 0.991

C/C=C\C1=C(C(=O)O)N2C(=O)C(NC(=O)C(N)c3ccc(O)cc3)C2SC1 (stereo not drawn)
inactive: S. cerevisiae deletion strains, locus YAL021C, strain ccr4, active compounds read low 0.983 | S. cerevisiae deletion strains, locus YAL026C, strain drs2, active compounds read low 1.01 | S. cerevisiae deletion strains, locus YAL030W, strain snc1, active compounds read low 1 | S. cerevisiae deletion strains, locus YBL061C, strain skt5, active compounds read low 1.02 | S. cerevisiae deletion strains, locus YBR009C, strain hhf1, active compounds read low 1.01 | S. cerevisiae deletion strains, locus YBR023C, strain chs3, active compounds read low 1.01 | S. cerevisiae deletion strains, locus YBR171W, strain sec66, active compounds read low 1.01 | S. cerevisiae deletion strains, locus YBR231C, strain swc5, active compounds read low 1.01 | S. cerevisiae deletion strains, locus YBR279W, strain paf1, active compounds read low 1 | S. cerevisiae deletion strains, locus YCL011C, strain gbp2, active compounds read low 1 | S. cerevisiae deletion strains, locus YCL016C, strain dcc1, active compounds read low 1 | [1] 1 | S. cerevisiae deletion strains, locus YCL069W, strain vba3, active compounds read low 1.01 | S. cerevisiae deletion strains, locus YCR088W, strain abp1, active compounds read low 1.01 | S. cerevisiae deletion strains, locus YDL005C, strain med2, active compounds read low 1 | S. cerevisiae deletion strains, locus YDL040C, strain nat1, active compounds read low 1.01 | S. cerevisiae deletion strains, locus YDR001C, strain nth1, active compounds read low 1.01 | S. cerevisiae deletion strains, locus YDR069C, strain doa4, active compounds read low 0.995 | S. cerevisiae deletion strains, locus YDR137W, strain rgp1, active compounds read low 1.01 | S. cerevisiae deletion strains, locus YDR159W, strain sac3, active compounds read low 0.987 | S. cerevisiae deletion strains, locus YDR195W, strain ref2 0.978 | S. cerevisiae deletion strains, locus YDR297W, strain sur2, active compounds read low 1 | S. cerevisiae deletion strains, locus YDR334W, strain swr1, active compounds read low 1.01 | S. cerevisiae deletion strains, locus YDR335W, strain msn5, active compounds read low 1.01 | S. cerevisiae deletion strains, locus YDR392W, strain spt3, active compounds read low 0.991 | S. cerevisiae deletion strains, locus YEL003W, strain gim4, active compounds read low 1 | S. cerevisiae deletion strains, locus YEL037C, strain rad23, active compounds read low 1.01 | S. cerevisiae deletion strains, locus YEL061C, strain CIN8 (second series), active compounds read low 1 | S. cerevisiae deletion strains, locus YER015W, strain faa2, active compounds read low 1 | S. cerevisiae deletion strains, locus YER016W, strain bim1, active compounds read low 1.01 | S. cerevisiae deletion strains, locus YER111C, strain swi4, active compounds read low 0.996 | S. cerevisiae deletion strains, locus YER155C, strain BEM2 (second series), active compounds read low 1.01 | S. cerevisiae deletion strains, locus YFR010W, strain ubp6, active compounds read low 1.02 | S. cerevisiae deletion strains, locus YGL167C, strain pmr1, active compounds read low 1.01 | S. cerevisiae deletion strains, locus YGL173C, strain kem1, active compounds read low 1 | S. cerevisiae deletion strains, locus YGL227W, strain vid30, active compounds read low 1.01 | S. cerevisiae deletion strains, locus YGL240W, strain doc1, active compounds read low 0.988 | S. cerevisiae deletion strains, locus YGL253W, strain hxk2, active compounds read low 1.01 | S. cerevisiae deletion strains, locus YHR013C, strain ard1, active compounds read low 0.997 | S. cerevisiae deletion strains, locus YHR027C, strain rpn1, active compounds read low 0.993 | [2] 1.02 | S. cerevisiae deletion strains, locus YHR079C, strain IRE1, active compounds read low 1.04 | S. cerevisiae deletion strains, locus YHR142W, strain chs7, active compounds read low 1.03 | S. cerevisiae deletion strains, locus YJL092W, strain hpr5, active compounds read low 1.01 | S. cerevisiae deletion strains, locus YJL095W, strain BCK1 (second series), active compounds read low 0.998 | S. cerevisiae deletion strains, locus YJL095W, strain BCK1, active compounds read low 0.997 | S. cerevisiae deletion strains, locus YJL115W, strain asf1, active compounds read low 0.999 | S. cerevisiae deletion strains, locus YJL129C, strain trk1, active compounds read low 1.02 | S. cerevisiae deletion strains, locus YJL154C, strain vps35, active compounds read low 1.01 | S. cerevisiae deletion strains, locus YJL164C, strain tpk1, active compounds read low 1.02 | S. cerevisiae deletion strains, locus YJL166W, strain qcr8, active compounds read low 1 | S. cerevisiae deletion strains, locus YJR066W, strain TOR1, active compounds read low 0.982 | S. cerevisiae deletion strains, locus YKL160W, strain elf1, active compounds read low 1 | S. cerevisiae deletion strains, locus YKR026C, strain gcn3, active compounds read low 1 | S. cerevisiae deletion strains, locus YKR091W, strain srl3, active compounds read low 1 | S. cerevisiae deletion strains, locus YLL001W, strain dnm1, active compounds read low 1.01 | S. cerevisiae deletion strains, locus YLL026W, active compounds read low 0.999 | S. cerevisiae deletion strains, locus YLL041C, strain sdh2, active compounds read low 1.03 | S. cerevisiae deletion strains, locus YLR027C, strain aat2, active compounds read low 1.01 | S. cerevisiae deletion strains, locus YLR113W, strain HOG1, active compounds read low 0.957 | S. cerevisiae deletion strains, locus YLR221C, strain rsa3, active compounds read low 1 | S. cerevisiae deletion strains, locus YLR258W, strain gsy2, active compounds read low 1.02 | S. cerevisiae deletion strains, locus YLR262C, strain YPT6 (second series), active compounds read low 1.01 | S. cerevisiae deletion strains, locus YLR320W, strain mms22, active compounds read low 1.02 | S. cerevisiae deletion strains, locus YLR342W, strain FKS1, active compounds read low 1 | S. cerevisiae deletion strains, locus YLR357W, strain rsc2, active compounds read low 1.01 | S. cerevisiae deletion strains, locus YLR370C, strain arc18, active compounds read low 1.02 | S. cerevisiae deletion strains, locus YLR384C, strain iki3, active compounds read low 1.02 | S. cerevisiae deletion strains, locus YML120C, strain ndi1, active compounds read low 1.02 | S. cerevisiae deletion strains, locus YMR058W, strain fet3, active compounds read low 1.01 | S. cerevisiae deletion strains, locus YMR125W, strain sto1, active compounds read low 1.02 | S. cerevisiae deletion strains, locus YMR129W, active compounds read low 1.01 | S. cerevisiae deletion strains, locus YMR205C, strain PFK2, active compounds read low 1.02 | S. cerevisiae deletion strains, locus YMR231W, strain pep5, active compounds read low 1 | S. cerevisiae deletion strains, locus YNL071W, strain lat1, active compounds read low 1.01 | S. cerevisiae deletion strains, locus YNL183C, strain NPR1, active compounds read low 0.959 | S. cerevisiae deletion strains, locus YNL209W, strain ssb2, active compounds read low 0.997 | S. cerevisiae deletion strains, locus YNL248C, strain rpa49, active compounds read low 1.02 | S. cerevisiae deletion strains, locus YNL322C, strain KRE1 (second series), active compounds read low 0.994 | S. cerevisiae deletion strains, locus YNR049C, strain mso1, active compounds read low 1.03 | S. cerevisiae deletion strains, locus YOR001W, strain rrp6, active compounds read low 1.02 | S. cerevisiae deletion strains, locus YOR070C, strain gyp1, active compounds read low 1.01 | S. cerevisiae deletion strains, locus YOR080W, strain dia2, active compounds read low 1.01 | S. cerevisiae deletion strains, locus YOR083W, strain WHI5, active compounds read low 1.01 | S. cerevisiae deletion strains, locus YOR106W, strain vam3, active compounds read low 0.997 | S. cerevisiae deletion strains, locus YOR231W, strain MKK1, active compounds read low 1.01 | S. cerevisiae deletion strains, locus YOR265W, strain rbl2, active compounds read low 1.02 | S. cerevisiae deletion strains, locus YOR270C, strain vph1, active compounds read low 1.04 | S. cerevisiae deletion strains, locus YOR290C, strain snf2, active compounds read low 1 | S. cerevisiae deletion strains, locus YPL051W, strain arl3, active compounds read low 1.01 | S. cerevisiae deletion strains, locus YPL078C, strain atp4, active compounds read low 1.02 | S. cerevisiae deletion strains, locus YPL106C, strain sse1, active compounds read low 1 | S. cerevisiae deletion strains, locus YPL240C, strain hsp82, active compounds read low 1.01 | S. cerevisiae deletion strains, locus YPL256C, strain CLN2, active compounds read low 1.04

From PubChem BioAssay AID1159580 (chemical genetic matrix, 2015)
